From PubChem BioAssay (NCI)
About 83,000 compounds went through this panel and 20% of them were active in at least one assay; those are over-represented in the sample as a whole.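 For each line, cells grew in 96-well plates with the test compound present at a single concentration for 48 hours.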 Unmarked numbers belong to inactive results. Active and inactive are the calls of the source. Rule for the calls: active = growth percent below 10; inactive = the rest.

Key:
Assay in all cases: NCI-60 one-dose screen, 48 h (100 = growth as untreated, 0 = no growth, -100 = all killed)
Conditions in all cases: 10 µM unless noted
NCI-H23 lung = tested on: NCI-H23 lung
NCI-H226 lung = tested on: NCI-H226 lung
NCI-H322M lung = tested on: NCI-H322M lung
HOP-62 NSCLC = tested on: HOP-62 NSCLC
NCI-H460 lung = tested on: NCI-H460 lung
HOP-92 NSCLC = tested on: HOP-92 NSCLC
NCI-H522 lung = tested on: NCI-H522 lung
A549/ATCC NSCLC = tested on: A549/ATCC NSCLC
786-0 renal = tested on: 786-0 renal
COLO 205 colon = tested on: COLO 205 colon
DU-145 prostate = tested on: DU-145 prostate
K-562 leukemia = tested on: K-562 leukemia
MALME-3M melanoma = tested on: MALME-3M melanoma
MDA-MB-231 breast = tested on: MDA-MB-231 breast
RXF 393 renal = tested on: RXF 393 renal
SF-268 CNS = tested on: SF-268 CNS
SF-295 CNS = tested on: SF-295 CNS
SF-539 CNS = tested on: SF-539 CNS
UACC-257 melanoma = tested on: UACC-257 melanoma
M14 melanoma = tested on: M14 melanoma

| Structure (SMILES) | growth (NCI-H23 lung) | growth (NCI-H226 lung) | growth (NCI-H322M lung) | growth (HOP-62 NSCLC) | growth (NCI-H460 lung) | growth (HOP-92 NSCLC) | growth (NCI-H522 lung) | growth (A549/ATCC NSCLC) | growth (786-0 renal) | growth (COLO 205 colon) | growth (DU-145 prostate) | growth (K-562 leukemia) | growth (MALME-3M melanoma) | growth (MDA-MB-231 breast) | growth (RXF 393 renal) | growth (SF-268 CNS) | growth (SF-295 CNS) | growth (SF-539 CNS) | growth (UACC-257 melanoma) | growth (M14 melanoma) |
| --- | --- | --- | --- | --- | --- | --- | --- | --- | --- | --- | --- | --- | --- | --- | --- | --- | --- | --- | --- | --- |
| COc1ccc(C(=O)NC(=O)Nc2ccc3c(c2)NC(=O)/C3=C\c2[nH]c(C)c(CCC(=O)O)c2C)c(F)c1 | 40.4% | 45% | 50.7% | 19.8% | 17.1% | 83.5% | 26.8% | 7.84% (active) | 31.2% | 37.5% | 42.7% | 23.9% | 40.6% | 71.5% | 21.1% | 35% | 42.7% | -5.86% (active) | 14.1% | 33.2% |
| COc1ccc(/C=C/C(=O)c2ccc(NC(=O)CSc3nnc(-c4cc(OC)c(OC)c(OC)c4)o3)cc2)cc1 | -17% (active) | 12.9% | 20.2% | 43.8% | 14.5% | -55.4% (active) | -76.4% (active) | 7.85% (active) | -58.4% (active) | -61.1% (active) | 4.04% (active) | -52.2% (active) | -70.7% (active) | -80.7% (active) | -84.3% (active) | -76.7% (active) | 57.6% | -90.3% (active) | 40.1% | -60.1% (active) |
| Nc1ncnc2c1ccn2-c1cccc(NC(=O)c2cccc(C(F)(F)F)c2)c1 | 90.6% | 70.2% | 55.8% | 91.7% | 45.8% | -1.72% (active) | 56.2% | 50.7% | 101% | 75.7% | 81.8% | 59% | 98.4% | 58.4% | 58.5% | 67.5% | 36.4% | 64.4% | 93.2% | 83.9% |
| O=C(Nc1ccc(-n2cc(-c3ccncc3)c(-c3ccc(O)c(Cl)c3)n2)cc1)c1ccc(Cl)c(C(F)(F)F)c1 | 29.9% | 79.6% | 54.6% | 33.6% | 8.06% (active) | -3.55% (active) | 24.3% | 28.4% | -30.9% (active) | 57.8% | 35.3% | 5.88% (active) | 25% | -29.1% (active) | -81.6% (active) | 38% | -2.61% (active) | 2.46% (active) | 60.9% | -16.2% (active) |
| Cc1cc[n+](CCCC[n+]2ccc(C)cc2)cc1 | 96% | 99% | 97.1% | 108% | 108% | 74.3% | 120% | 104% | 95.8% | 110% | 101% | 109% | 97.6% | 105% | 106% | 102% | 103% | 102% | 111% | 95.4% |
| CN(C)c1ccc(/C=N/n2c(-c3cc(F)c(Cl)cc3Cl)nn(CN3CCOCC3)c2=S)cc1 | 101% | 97.2% | 94.9% | 87.1% | 121% | 75.2% | 74.1% | 101% | 101% | 108% | 106% | 82.7% | 87.6% | 99.8% | 110% | 119% | 96.1% | 97.1% | 91.9% | 82.6% |
| COc1ccc2c(c1)OC(N)=C(C#N)C2c1ccc(F)cc1 (stereo not given) | 49.9% | 80.9% | 55.7% | 41.3% | 15.8% | 59.8% | -10.1% (active) | 45.9% | 28.1% | 30.6% | 36.8% | 12% | 61.6% | 56.7% | 16.1% | 47.1% | 23.4% | 19.2% | 51.7% | 14.1% |
| COc1ccc(-c2nnc(SCC(=O)Nc3ccc(C(=O)/C=C/c4ccccc4)cc3)o2)cc1OC | 88% | 89% | 90.8% | 119% | 103% | 105% | 91.4% | 97.7% | 101% | 113% | 96.7% | 95.4% | 104% | 106% | 99.8% | 97.6% | 104% | 95.7% | 105% | 105% |
| C=C1C(=O)O[C@H]2[C@H]1CC/C(COC(=O)CCCC(=O)OC/C1=C/CC[C@@]3(C)O[C@H]3[C@H]3OC(=O)C(=C)[C@@H]3CC1)=C\CC[C@@]1(C)O[C@@H]21 | 29.2% | -44.4% (active) | 90% | 79.6% | 64.5% | -43% (active) | -80.3% (active) | 73.5% | -34.1% (active) | -44.9% (active) | 20.8% | 7.38% (active) | -8.44% (active) | 2.73% (active) | -74.2% (active) | 44.2% | 78.3% | 0.465% (active) | -39.9% (active) | -33.1% (active) |
| Cc1cccc(NCS(=O)(=O)O)c1 | 99.5% | 97.1% | 106% | 92.4% | 105% | 99.4% | 90.9% | 75% | 103% | 103% | 112% | 107% | 102% | 111% | 109% | 109% | 106% | 95.7% | 83.2% | 106% |
| CCC(N)(C(=O)O)c1ccc(F)cc1 (stereo not given) | 102% | 106% | 113% | 104% | 106% | 93.9% | 90.2% | 81.5% | 99.9% | 105% | 108% | 91.9% | 112% | 110% | 123% | 102% | 108% | 109% | 86.2% | 103% |
| O=C1CCC(c2c(O)cc(O)c3c(=O)c(O)c(-c4ccc(O)c(O)c4)oc23)N1 (stereo not given) | 94.7% | 104% | 92.8% | 84.3% | 105% | 91.9% | 70.9% | 81.1% | 99.6% | 112% | 105% | 96.1% | 89.6% | 118% | 99.8% | 96.4% | 101% | 103% | 86.1% | 101% |
| O=C(O)c1cccc2oc(-c3ccccc3O)nc12 | 54.4% | 63% | 58.7% | 43.6% | 25.2% | 48.8% | 31.4% | 42% | 59.5% | 12.4% | 63.6% | 60.9% | 70.9% | 51.9% | 61% | 45% | 31.7% | 50% | 80.2% | 54.8% |
| COc1ccc(C(=O)NC(=O)Nc2ccc3c(c2)NC(=O)/C3=C\c2[nH]c(C)c(C(=O)O)c2C)c(F)c1 | 48.9% | 67.1% | 45% | 64.9% | 69.8% | 63.9% | 37.8% | 47.6% | 35% | 88.6% | 28.2% | 62.6% | -8% (active) | 63.5% | -21% (active) | 65.4% | 33.1% | 47.8% | 47.2% | 17.6% |
| O=C(NCCNc1nccc(-c2c(-c3cccc(O)c3)nc3sccn23)n1)c1ccccc1 | 82.6% | 54.5% | 101% | 119% | 42.4% | 58.6% | 72.7% | 56.3% | 66.5% | 48.5% | 90.4% | 62.7% | 9.31% (active) | 80% | 62.6% | 80.7% | 67.4% | 73.2% | 11.3% | 15.3% |
